Anthrax LF prot: Bacillus anthracis LF protease inhibitors, primary screen, biochemical, multiplex microsphere, MLPCN library; AID 588501, 2011; multiplex microsphere protease cleavage assay; Lethal factor (Bacillus anthracis), P15917; inhibition, % at 10 µM; 360,000 tested, 0.12% active; further: plate controls were buffer without enzyme for full effect and enzyme alone for no effect
BoNT A protease: BoNT/A light chain protease inhibitors, primary screen, biochemical, flow cytometry, MLPCN library; multiplex microsphere protease substrate cleavage; Botulinum neurotoxin type A light chain protease (Clostridium botulinum A str. ATCC 3502); 360,000 tested, 0.17% active; inhibition, % at 10 µM; further: plate controls were buffer without enzyme for full effect and enzyme alone for no effect
BoNT F protease: BoNT/F light chain protease inhibitors, primary screen, biochemical, flow cytometry, MLPCN library. 360,000 tested, 0.22% active. Multiplex microsphere protease cleavage assay. Botulinum neurotoxin type F light chain protease (Clostridium botulinum). inhibition, % at 10 µM; in the data active means inhibition above about 35%, passing the limit was not always enough; inconclusive means no clear call, values can overlap the other calls; further: plate controls were buffer without enzyme for full effect and enzyme alone for no effect
Autofluor counter: flagged as autofluorescent in microsphere protease counterscreen. 360,000 tested, 3.1% active. fluorescence intensity (test concentration not listed). compound autofluorescence counterscreen, microsphere flow cytometry; hits give high values. AID 624483; in the data active means fluorescence intensity above about 16000; inconclusive means no clear call, values can overlap the other calls
Starred values were filed as active, the others as inactive; ? = inconclusive. Sampled rows, rich in hits. Any-hit rate of the full collection: about 3.5%. Unless noted, no stated cut-off is given here; in the data, active means inhibition above about 30%; inconclusive means no clear call, values can overlap the other calls; inactive means below that.

SMILES	Anthrax LF prot	BoNT A protease	BoNT F protease	Autofluor counter
COCCn1c(SCC(=O)Nc2cc(C)cc(C)c2)nc2ccccc2c1=O	-5	1	21	2952
C=CCSc1cc(C)nc2c(-c3ccc(Cl)cc3)c(C)nn12	-1	0	-1	20069*
Cc1ccc(S(=O)(=O)N(CC(=O)N2CCC(C)CC2)c2cccc(C)c2)cc1	-10	1	-2	20718*
Cc1cccc(C(=O)Oc2coc(CSc3nnc(NC(=O)C4CC4)s3)cc2=O)c1	1	55*	-3	2570
CCCc1c(C(=O)N/N=C(\C)c2ccc(CC(C)C)cc2)nnn1-c1nonc1N	3	0	6	3708
CCN1C(=O)/C(=C/C=C2\N(CC)c3cc(S(=O)(=O)N(C)C)ccc3N2c2ccccc2)SC1=S	38*	89*	14	6004
NC(=O)C1CCN(c2ccc(C(F)(F)F)cc2[N+](=O)[O-])CC1	-5	4	3	21870*
CCNC(=S)NNC(=O)c1cc(C)on1	0	5	6	21335*
CCN(C(=O)COC(=O)c1ncc(Cl)c(Cl)c1Cl)c1c(N)n(Cc2ccccc2)c(=O)[nH]c1=O	-6	-1	-1	3353
COc1cc(S(=O)(=O)NCc2cccnc2)ccc1F	-4	1	0	21999*
CCN1C(=O)[C@H]2[C@@H](c3ccc(-c4ccc(Cl)c(Cl)c4)c(OC)c3)N[C@@](Cc3ccccc3)(C(=O)OC)[C@H]2C1=O	-7	0	0	3935
COc1ccc(CCNC(=O)c2nonc2N)cc1OC	1	2	4	20897*
COc1ccc(N2CCN(C(=O)C3CCN(S(=O)(=O)c4cccs4)CC3)CC2)cc1	-7	-1	-14	5050
O=C(c1ccccc1)n1ccn(-c2ccccc2)c1=S	1	?	1	19357*
O=C(Nc1ccn(Cc2ccc(Cl)cc2)n1)c1ccc2c(c1)OCO2	-2	-3	-3	24410*
Cc1ccc2c(c1)N(CC(=O)N1CCc3ccccc3C1)C(=O)CO2	-2	1	0	21837*
CC1CCCN(C(=O)CSc2cnc3ccccc3n2)C1 (stereo not drawn)	-1	0	-4	19588*
O=C(CCCn1c(=S)[nH]c2ccccc2c1=O)NC1CCCC1	0	-2	-5	16938*
Cc1ccc(S(=O)(=O)NCCOc2nc(N3CCOCC3)nc(N3CCOCC3)n2)cc1	4	2	5	21551*
COc1cc(-c2nn3c(COc4ccccc4)nnc3s2)cc(OC)c1OC	2	-1	1	23486*
CCN(CC)c1nc2ccccc2n(Cc2cccc(OC)c2)c1=O	0	1	0	4462
O=C(Nc1cccc(C(F)(F)F)c1)C1CCCN1S(=O)(=O)c1cccc2cccnc12 (stereo not drawn)	-1	?	-2	20787*
Cc1cc(C)n(-c2ccc(Oc3ccccc3)c(S(=O)(=O)O)c2)n1	-3	0	-8	2622
Cn1c(/C=C(\C#N)C(N)=S)ccc1-c1ccc(Br)cc1	32*	33*	5	4648
Nc1c(N=O)c(=O)[nH]c(=O)n1-c1ccccc1	1	0	?	4218
SMILES	Anthrax LF prot	BoNT A protease	BoNT F protease	Autofluor counter
N#C/C(=C/c1ccc(N2CCCCC2)o1)C(=O)Nc1ccc2ccccc2c1	39*	26	65*	60126*
C[C@@H]1O[C@@H](O[C@H]2[C@H](Oc3cc(O)c4c(c3)OC(c3ccc(O)cc3)CC4=O)O[C@H](CO)[C@@H](O)[C@@H]2O)[C@H](O)[C@H](O)[C@H]1O (stereo partly drawn)	-3	0	-9	4365
O=C(Nc1cccc(O)c1)N1CCOCC1	-1	0	3	2893
Cc1cc(C)c(NC(=O)CS(=O)CC(=O)N2CCN(c3ccccc3)CC2)c(C)c1 (stereo not drawn)	-2	0	-2	16393*
COc1ccc(Cc2c(-c3cccc(Br)c3)nc3ccc(Cl)cn23)c(C)c1	18	8	-10	7038
COc1ccc(CCNC(=O)COc2cc(=O)n(C)c3ccccc23)cc1OC	-2	0	-3	2266
Cc1nc(C(=O)Nc2cccc(Cl)c2)nn1-c1cc(OC(C)C)c(Cl)cc1Cl	0	?	-4	23251*
CCC1(C)Cc2ccccc2-c2nc3n(c(=O)c21)CCCCC3 (stereo not drawn)	-4	-1	-2	21213*
CCCSc1nc(-c2ccccc2)cc(C(F)(F)F)c1C#N	-3	10	10	19871*
COc1cc(/C=C/C(=O)CC(=O)/C=C/c2ccc(O)c(OC)c2)ccc1O	17	31*	-12	6257
C[C@H](CO)N1C[C@H](C)[C@@H](CN(C)Cc2ccc3c(c2)OCCN3C)OCc2cnnn2CCCC1=O	-10	0	-8	3738
O=C(CCCn1c(SCC(=O)NCCc2ccccc2)nc2ccccc2c1=O)NCC1CCCO1 (stereo not drawn)	0	0	-5	3293
CC(C)(C)NCC(O)COc1c(F)cc(Br)cc1F (stereo not drawn)	1	2	2	22894*
CCOC(=O)c1cc(NC(=O)c2ccc(OC)cc2)c(=O)oc1-c1ccccc1	-4	?	-2	22500*
COc1cc(OC)c(OC)cc1CNCCNC(=O)c1nonc1N	1	-2	-3	24547*
CCOc1cccc(-c2nnc3sc(-c4cccs4)nn23)c1	1	-2	0	17165*
O=c1[nH]c(=S)[nH]c2sccc12	-2	-1	1	3292
COc1ccc(C)cc1NC(=O)C(c1ccccc1)N1CCN(CC(=O)NC2CC2)CC1 (stereo not drawn)	0	0	5	?
c1ccc(Cn2nnc3c(N4CCOCC4)ncnc32)cc1	-7	-1	-7	5708
Cc1cc(SCC(=O)c2cccs2)n2nc(C)c(-c3ccc(Cl)cc3)c2n1	-1	-1	-3	1987
COC(=O)c1[nH]c(C)c(/C(O)=C2\C(=O)C(=O)N(CCN(C)C)C2c2cccs2)c1C (stereo not drawn)	-5	1	-2	20496*
COc1cccc(CC(=O)N2CCN(c3ccccc3[N+](=O)[O-])CC2)c1	-3	1	-5	5069
O=C(CSc1nnnn1-c1ccccc1)c1cc2ccccc2oc1=O	4	-1	-28	4399
COC(=O)c1ccc(CSc2nnc(N)s2)cc1	-4	0	-2	2891
CN(CC(=O)Nc1cccc(F)c1)C(=O)c1cccnc1Sc1ccc(Cl)cc1	-3	2	-10	5590
SMILES	Anthrax LF prot	BoNT A protease	BoNT F protease	Autofluor counter
CN1C[C@@H]2[C@@H]3C(=O)N(Cc4ccccc4)C(=O)[C@@H]3[C@](Cc3ccccc3)(C1=O)N2C(=O)c1ccc(C(C)(C)C)cc1	1	0	3	3775
COc1ccc(OC)c(N(CC(=O)N2CCCCC2)S(=O)(=O)c2ccc(OC)c(OC)c2)c1	-1	-1	-2	3503
O=C(NCCc1ccccc1)c1cccnc1	-1	0	0	3365
COC(=O)c1ccccc1NS(=O)(=O)c1ccc(F)cc1	-6	?	2	20259*
CCOC(=O)c1sc2nc(CC(=O)OC)nc(NCc3ccc(F)cc3)c2c1C	-3	-3	-3	16799*
C=C(C)CSc1nnc(-c2ccc(OC)cc2)n1N	1	1	1	19732*
COc1ccccc1NC(=O)NNC(=O)c1ccncc1	-1	0	-4	3823
CCn1cc(C(=O)NCc2ccco2)c(=O)c2cc(S(=O)(=O)N3CCCCCC3)ccc21	-4	?	0	21862*
COc1ccc(CCNc2ccncn2)cc1OC	0	2	3	23028*

Bioassay records from PubChem BioAssay.
